In PubChem BioAssay (NCATS):
Results filed as inconclusive are left out. The source made the active and inactive calls. Calls follow the shape of the dose curve; as a rule, active = well fitted curve in the direction sought with a large enough effect; inconclusive = small, poorly fitted or top-dose-only effect, or another doubt; inactive = no such curve, though single readings can be large; an effect the other way counts as inactive or inconclusive.

How the values were obtained:
[1] = qHTS of pediatric cancer cell lines to identify multiple opportunities for drug repurposing: Primary screen for TC32 cells (AID 1347089); also: nearly all actives have a fitted effect of over 60% in size
Outline: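 qHTS, TC32, 48 h drug treatment, CellTiter-Glo luminescence as a proxy for metabolically active cells; primary top concentration 46 µM (MIPE 11-pt, NPC 8-pt); confirmatory 11-pt.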

[2] = qHTS of pediatric cancer cell lines to identify multiple opportunities for drug repurposing: Primary screen for DAOY cells (AID 1347090); also: series mostly up to about 46 µM; nearly all actives have a fitted effect of over 55% in size
Outline: (§1)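 Cell viability, CellTiter-Glo luminescence; 500-1,000 cells/well, 8- or 11-point titration, 48 h compound exposure at 37 degrees C, 5% CO2. Controls: DMSO neutral, bortezomib 2.3 µM final as positive.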

[3] = qHTS of pediatric cancer cell lines to identify multiple opportunities for drug repurposing: Primary screen for SJ-GBM2 cells (AID 1347091)
Outline: as §1

[4] = qHTS of pediatric cancer cell lines to identify multiple opportunities for drug repurposing: Primary screen for A673 cells (AID 1347092); also: nearly all actives have a fitted effect of over 45% in size
Outline: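 Luminescence from CellTiter-Glo, taken after 15 min at room temperature, served as the proxy for metabolically active cells following 48 h treatment. Both potency and efficacy were taken from curves fitted to the titration data.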

[5] = qHTS of pediatric cancer cell lines to identify multiple opportunities for drug repurposing: Primary screen for SK-N-MC cells (AID 1347093); also: series mostly up to about 46 µM
Outline: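 Metabolically active cells were quantified by ATP-dependent luminescence (CellTiter-Glo, 15 min at room temperature) following 48 h treatment. Cells had been plated at 500-1,000 per well and settled for 5 h beforehand.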

[6] = qHTS of pediatric cancer cell lines to identify multiple opportunities for drug repurposing: Primary screen for BT-37 cells (AID 1347094); also: series mostly up to about 57 µM
Outline: (§2)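 Readout: CellTiter-Glo luminescence, 48 h treatment. Controls DMSO (neutral) and bortezomib 2.3 µM final (positive). Potency and efficacy taken from primary-screen concentration-response curves.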

[7] = qHTS of pediatric cancer cell lines to identify multiple opportunities for drug repurposing: Primary screen for NB-EBc1 cells (AID 1347095)
Outline: as §2

[8] = qHTS of pediatric cancer cell lines to identify multiple opportunities for drug repurposing: Primary screen for U-2 OS cells (AID 1347096); also: nearly all actives have a fitted effect of over 50% in size
Outline: (§3)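 Cells (500-1,000/well) rested 5 h, then received compounds for 48 h; metabolically active cells were measured by CellTiter-Glo luminescence. Final concentrations spanned up to 46 µM (MIPE, 11-point) or 0.59 nM-46 µM (NPC, 8-point) in primary screens, 11-point in follow-ups.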

[9] = qHTS of pediatric cancer cell lines to identify multiple opportunities for drug repurposing: Primary screen for Saos-2 cells (AID 1347097); also: nearly all actives have a fitted effect of over 40% in size
Outline: as §2

[10] = qHTS of pediatric cancer cell lines to identify multiple opportunities for drug repurposing: Primary screen for SK-N-SH cells (AID 1347098); also: nearly all actives have a fitted effect of over 65% in size
Outline: as §3

[11] = qHTS of pediatric cancer cell lines to identify multiple opportunities for drug repurposing: Primary screen for NB1643 cells (AID 1347099); also: nearly all actives have a fitted effect of over 50% in size
Outline: as §2

[12] = qHTS of pediatric cancer cell lines to identify multiple opportunities for drug repurposing: Primary screen for LAN-5 cells (AID 1347100)
Outline: as §3

[13] = qHTS of pediatric cancer cell lines to identify multiple opportunities for drug repurposing: Primary screen for BT-12 cells (AID 1347101); also: nearly all actives have a fitted effect of over 25% in size
Outline: as §3

[14] = qHTS of pediatric cancer cell lines to identify multiple opportunities for drug repurposing: Primary screen for Rh18 cells (AID 1347102); also: nearly all actives have a fitted effect of over 65% in size
Outline: as §3

[15] = qHTS of pediatric cancer cell lines to identify multiple opportunities for drug repurposing: Primary screen for OHS-50 cells (AID 1347103); also: nearly all actives have a fitted effect of over 40% in size
Outline: as §3

[16] = qHTS of pediatric cancer cell lines to identify multiple opportunities for drug repurposing: Primary screen for RD cells (AID 1347104); also: nearly all actives have a fitted effect of over 55% in size
Outline: as §2

[17] = qHTS of pediatric cancer cell lines to identify multiple opportunities for drug repurposing: Primary screen for MG 63 (6-TG R) cells (AID 1347105); also: nearly all actives have a fitted effect of over 50% in size
Outline: as §2

[18] = qHTS of pediatric cancer cell lines to identify multiple opportunities for drug repurposing: Primary screen for control Hh wild type fibroblast cells (AID 1347106);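 also: series mostly up to about 46 µM; a drop in luminescence marks cytotoxicity and a rise apparent proliferation; nearly all actives have a fitted effect of over 55% in size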
Outline: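 Viability after 48 h compound treatment at 37C, 500-1,000 cells/well, read as ATP luminescence with CellTiter-Glo. Primary screens used 11-point (MIPE, 0.78 nM-46 µM) or 8-point (NPC, 0.59 nM-46 µM) final concentrations; follow-up screens used 11-point dilutions.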

[19] = target: Tyrosine-protein phosphatase non-receptor type substrate 1 (Homo sapiens) + Leukocyte surface antigen CD47 (Homo sapiens) (UniProt P78324+Q08722); experiment: CD47-SIRPalpha protein protein interaction - Alpha assay qHTS validation (AID 1347059);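 also: bead proximity luminescence from CD47 binding SIRPalpha after compound preincubation with SIRPalpha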
Outline: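 Binding is measured by AlphaScreen proximity: Ni-NTA acceptor beads capture His-CD47, streptavidin donor beads capture biotin-SIRPalpha. Each of three additions (SIRPalpha with compound, CD47, beads) incubates 30 min at room temperature protected from light.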

[20] = target: Parathyroid hormone/parathyroid hormone-related peptide receptor (Homo sapiens) (UniProt Q03431); experiment: qHTS for PTHR1 Agonists: Optimization Screen against the NCGC LOPAC library (AID 1347079);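 also: GloSensor cAMP luminescence in HEK-293 GP2 cells expressing human PTHR1 with IBMX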
Outline: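 Compounds were tested across a qHTS titration. PTHR1-expressing GP2 cells report cAMP rises via GloSensor luminescence after 1 hr compound exposure at 37C with IBMX present.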

Measured: outcome

Sequence of Parathyroid hormone/parathyroid hormone-related peptide receptor (Homo sapiens) (Q03431 whole entry, looked up): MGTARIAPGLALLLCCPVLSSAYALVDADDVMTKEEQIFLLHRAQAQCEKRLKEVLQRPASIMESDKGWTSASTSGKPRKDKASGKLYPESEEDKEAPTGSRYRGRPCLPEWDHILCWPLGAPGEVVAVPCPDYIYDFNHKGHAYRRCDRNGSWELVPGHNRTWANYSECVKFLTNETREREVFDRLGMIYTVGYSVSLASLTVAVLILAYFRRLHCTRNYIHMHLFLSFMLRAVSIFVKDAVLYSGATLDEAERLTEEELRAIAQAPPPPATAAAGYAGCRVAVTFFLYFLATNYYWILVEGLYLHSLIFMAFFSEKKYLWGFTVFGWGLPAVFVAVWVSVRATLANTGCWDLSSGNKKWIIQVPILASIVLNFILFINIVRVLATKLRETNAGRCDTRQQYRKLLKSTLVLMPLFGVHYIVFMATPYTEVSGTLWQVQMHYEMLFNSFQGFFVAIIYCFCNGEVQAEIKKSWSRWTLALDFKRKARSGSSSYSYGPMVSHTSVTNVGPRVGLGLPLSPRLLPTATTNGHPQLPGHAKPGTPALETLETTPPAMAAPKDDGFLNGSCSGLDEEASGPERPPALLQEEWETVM
Sequence of Tyrosine-protein phosphatase non-receptor type substrate 1 (Homo sapiens) + Leukocyte surface antigen CD47 (Homo sapiens) (P78324 whole entry, looked up): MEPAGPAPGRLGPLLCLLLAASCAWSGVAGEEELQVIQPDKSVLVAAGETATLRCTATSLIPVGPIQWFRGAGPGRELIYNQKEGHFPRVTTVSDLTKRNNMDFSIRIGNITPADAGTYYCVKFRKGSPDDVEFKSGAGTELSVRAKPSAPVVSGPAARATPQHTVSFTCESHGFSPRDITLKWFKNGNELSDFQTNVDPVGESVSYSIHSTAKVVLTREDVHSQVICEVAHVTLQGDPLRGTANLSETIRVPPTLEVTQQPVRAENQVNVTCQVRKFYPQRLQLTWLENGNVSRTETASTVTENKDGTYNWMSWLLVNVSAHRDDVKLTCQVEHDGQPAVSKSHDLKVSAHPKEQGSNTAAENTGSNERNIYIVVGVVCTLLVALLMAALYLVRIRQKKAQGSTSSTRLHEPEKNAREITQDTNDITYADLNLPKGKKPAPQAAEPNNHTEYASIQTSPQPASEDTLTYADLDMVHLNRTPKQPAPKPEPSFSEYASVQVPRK
Sequence of Tyrosine-protein phosphatase non-receptor type substrate 1 (Homo sapiens) + Leukocyte surface antigen CD47 (Homo sapiens) (Q08722 whole entry, looked up): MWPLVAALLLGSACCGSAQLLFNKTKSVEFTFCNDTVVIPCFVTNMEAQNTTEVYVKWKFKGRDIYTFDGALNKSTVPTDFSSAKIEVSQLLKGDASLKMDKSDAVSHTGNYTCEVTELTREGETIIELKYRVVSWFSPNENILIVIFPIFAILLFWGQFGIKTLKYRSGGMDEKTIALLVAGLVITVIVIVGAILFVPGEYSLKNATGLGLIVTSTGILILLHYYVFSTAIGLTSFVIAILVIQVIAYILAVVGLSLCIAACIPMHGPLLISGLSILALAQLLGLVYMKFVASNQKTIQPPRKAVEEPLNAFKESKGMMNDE

CC(=O)OC(C)OC(=O)C(C)c1ccc(-c2ccccc2)c(F)c1 (stereo not drawn)
not listed: [19] | [20]
inactive: all other assays above

CN1Cc2c(N)cccc2C(c2ccccc2)C1 (stereo not drawn)
inactive: all assays above
